# Out of some 1,300 compounds screened, about 150 (12%) were called active. Inconclusive results (about 30%) are left out. The call rests on the fitted dose curve; in most records, active means well fitted cell-killing curve with a large enough effect; inconclusive means small, poorly fitted or top-dose-only effect, or effect the other way; inactive means flat fitted curve, though single readings scatter. Shown is part of a subset that was picked to be rich in actives.
# Assay: qHTS of small molecules that selectively kill Giardia lamblia: Hit Validation in HepG2 cytotox;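 further: compound exposure lasted overnight at 37 deg C; nearly all actives have a fitted effect of over 55% in size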;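 on activity change, negative = cytotoxicity: viability measured as cellular ATP by ATPLite luminescence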
# Conditions: cell viability; Potency: HepG2 cytotoxicity; series mostly up to 38.3 µM; activity change, negative = cytotoxicity: at the top concentration
# How it was run: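 HepG2 cells seeded and incubated overnight at 37 deg C, then 23 nL compound added by pintool and incubated overnight at 37 deg C. Viability read as ATP luminescence with ATPLite after 15 min at room temperature.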
# On the % scale 0 is the no-effect control and ±100 the full control effect; potency means the concentration at half of the fitted maximal effect.
SMILES,"activity change, negative = cytotoxicity",Potency
Nc1ccc[n+](CC(=O)c2ccc(F)cc2)c1,–,1.65 µM (active)
O=C(O)c1cccc(S(=O)(=O)N(Cc2ccccc2)c2ccccc2Cl)c1,12.9% (inactive),–
CC(NC(=O)c1ccc(N(C)C)c([N+](=O)[O-])c1)c1ccc(-n2ccnc2)cc1 (stereo not drawn),-5.39% (inactive),–
COc1ccc(-c2cc(=O)c3ccccc3o2)cc1,-16% (inactive),–
O=C(CSc1cccc[n+]1[O-])Nc1cc2c(cc1Cl)C(=O)c1ccccc1C2=O,-16.8% (inactive),–
O=[N+]([O-])c1nn(-c2ccccc2)n(O)c1=NCCc1ccccc1,18.6% (inactive),–
O=c1[nH]c(=O)c2cc([N+](=O)[O-])cc([N+](=O)[O-])c2[nH]1,26.1% (inactive),–
Cn1nc(N)c2c(-c3ccc(Cl)cc3)c(C#N)c(N)nc21,18.2% (inactive),–
CCOc1cc([N+](=O)[O-])cc(/C=C2/NC(=O)N(Cc3ccccc3F)C2=O)c1O,11.1% (inactive),–
O=C1C(c2ccncc2)=C(O)c2ccccc21,–,5.85 µM (active)
O=C(CN(C1CCCCC1)S(=O)(=O)c1ccc(F)cc1)NCC1CCCO1 (stereo not drawn),–,4.65 µM (active)
COC(=O)c1ccc(Nc2ccc3nonc3c2[N+](=O)[O-])cc1,12.5% (inactive),–
O=[N+]([O-])c1cc(/C=N/Nc2nc(N3CCCCC3)nc(N3CCCCC3)n2)ccc1O,10.5% (inactive),–
O=c1sc(N2CCN(c3ccc(F)cc3)CC2)nc2ccsc12,21.6% (inactive),–
COc1ccc(C(=O)NC2CCN(S(=O)(=O)c3ccc(F)cc3)CC2)cc1,12.2% (inactive),–
Cc1cc(C)cc(N=c2c([N+](=O)[O-])nn(-c3cccc(Cl)c3)n2O)c1,17.1% (inactive),–
CC1CCCN(C(=O)c2ccc([N+](=O)[O-])o2)C1 (stereo not drawn),-11.8% (inactive),–
O=C(CSc1ccsc1[N+](=O)[O-])NC1CCCC1,4.61% (inactive),–
CC1(C)Oc2cc3oc(-c4cc(O)cc(O)c4)cc3cc2CC1O (stereo not drawn),–,5.85 µM (active)
O=C(CNc1cccc([N+](=O)[O-])c1)N/N=C/c1ccc([N+](=O)[O-])o1,1.19% (inactive),–
Cc1cc(-c2ccc(C)c(S(=O)(=O)N3CCN(c4ccc([N+](=O)[O-])cc4)CC3)c2)on1,-4.43% (inactive),–

SMILES,"activity change, negative = cytotoxicity",Potency
Cc1ccc(NC(=O)c2ccc([N+](=O)[O-])o2)cc1S(=O)(=O)N1CCOCC1,–,13.1 µM (active)
CC(=O)NC(Cc1cccc(F)c1)C(=O)NC1CCN(c2ncccc2[N+](=O)[O-])CC1 (stereo not drawn),25.4% (inactive),–
CC1CCc2c(sc(NC(=O)CCCn3cnc([N+](=O)[O-])n3)c2C(N)=O)C1 (stereo not drawn),2.15% (inactive),–
COc1ccc2c(c1)[n+](=O)c(C(C)=O)c(C)n2[O-],1.41% (inactive),–
O=C(NCc1ccco1)NC(=O)c1csc([N+](=O)[O-])c1,10.6% (inactive),–
COc1cc(/C=C2\SC(=O)N(Cc3ccc(Cl)cc3)C2=O)cc([N+](=O)[O-])c1O,-0.415% (inactive),–
Cc1cc(=O)oc2cc(O)c(N=Nc3ccccc3)cc12,-10.3% (inactive),–
O=[N+]([O-])c1ccc(Nc2ccccc2)c2nonc12,-5.06% (inactive),–
CC12CCC(C(=O)Nc3ncc([N+](=O)[O-])s3)(OC1=O)C2(C)C (stereo not drawn),-9.04% (inactive),–
COc1ccc(CNC(=O)COc2cccnc2[N+](=O)[O-])cc1OC,6.39% (inactive),–
Clc1ccc2c(N/N=C/c3cccc(Br)c3)ccnc2c1,–,11.7 µM (active)
COc1ccc(-c2cn3cc([N+](=O)[O-])ccc3n2)cc1OC,-4.09% (inactive),–
CCC(=O)N1CCN(c2ccccc2NC(=O)c2ccc([N+](=O)[O-])o2)CC1,-5.48% (inactive),–
O=C(N/N=C/c1ccc([N+](=O)[O-])o1)c1ccc2c(c1)OCO2,–,4.65 µM (active)
CCOC(=O)C1=C(C)NC2=C(C(=O)c3ccccc32)C1c1ccc([N+](=O)[O-])o1 (stereo not drawn),-1.83% (inactive),–
CCOC(=O)c1c(C)[nH]c2c1-c1ccccc1C(=O)C2=O,–,2.61 µM (active)
O=C(Nc1ccc(N2CCN(Cc3ccccc3F)CC2)cc1)c1ccc([N+](=O)[O-])o1,–,2.93 µM (active)
COc1ccc(C(=O)C(C)OC(=O)CNC(=O)c2ccco2)cc1 (stereo not drawn),-3.75% (inactive),–
CC(=O)O[C@@H]1[C@@H](OC(C)=O)[C@H](n2ccc3cc([N+](=O)[O-])ccc32)OC[C@@H]1OC(C)=O,14% (inactive),–
CN1C(=O)/C(=C/c2ccc(O)c([N+](=O)[O-])c2)NC1=S,15.3% (inactive),–
O=[N+]([O-])c1nn(-c2ccc3c(c2)OCCO3)n(O)c1=NC1CCN(Cc2ccccc2)CC1,-1.51% (inactive),–

SMILES,"activity change, negative = cytotoxicity",Potency
O=[N+]([O-])c1c(C(Cl)Cl)nn(-c2ccccc2)c1N1CCOCC1,-27.2% (inactive),–
Cc1c[nH]c(=O)c([N+](=O)[O-])c1,10.6% (inactive),–
C[C@@H]1CN([C@H](C)CO)C(=O)c2cc(NC(=O)Nc3ccc4c(c3)OCO4)ccc2O[C@H]1CN(C)Cc1ccncc1,8.98% (inactive),–
O=C1NC(=O)/C(=C\c2ccc(Oc3ccc([N+](=O)[O-])cn3)cc2)S1,-15.5% (inactive),–
COc1ccccc1-n1cc2c([N+](=O)[O-])cc([N+](=O)[O-])cc2n1,11.2% (inactive),–
O=[N+]([O-])c1ccc(CN2CCN(c3ccc(F)cc3)CC2)o1,16.3% (inactive),–
N/C(=N\OC(=O)c1ccc(Cl)cc1[N+](=O)[O-])c1ccccn1,-18.8% (inactive),–
O=C(Nc1ccc2[nH]ccc2c1)c1ccccc1,–,4.14 µM (active)
Cc1oc2cc([N+](=O)[O-])c(O)c([N+](=O)[O-])c2c1C(=O)c1ccc(Cl)cc1,26% (inactive),–
O=C(CSc1ccsc1[N+](=O)[O-])NCCc1ccccc1,14.4% (inactive),–
CN(C)/[N+]([O-])=N/Oc1ccc([N+](=O)[O-])cn1,15% (inactive),–
Cc1cnc([N+](=O)[O-])n1CCOC(=O)NC(=O)c1cccc(F)c1,9.9% (inactive),–
Cc1nn(-c2nc3ccccc3[nH]2)c(=O)c2ccccc12,–,2.07 µM (active)
Cc1ccc([C@@H]2CC=C(C(=O)O)CN2S(=O)(=O)c2ccc(C)cc2)cc1,21% (inactive),–
CNc1nnc(-c2ccc(N(C)C)cc2)s1,–,4.14 µM (active)
O=C(CCN1C(=O)c2ccccc2C1=O)NCc1ccc(F)cc1,21.1% (inactive),–
COCCNC(=O)/C(C#N)=C/c1ccc(O)c([N+](=O)[O-])c1,9.93% (inactive),–
O=C(Nc1ccc(N2CCN(C(=O)c3ccccc3)CC2)cc1)c1ccc([N+](=O)[O-])o1,–,4.65 µM (active)
Cc1ccc(OCC(=O)c2cc(C)n(C)c2C)c([N+](=O)[O-])n1,6.59% (inactive),–
CC(=O)NC(Cc1cccc(C)c1)C(=O)NC1CCN(c2ncccc2[N+](=O)[O-])CC1 (stereo not drawn),1.07% (inactive),–
Cc1cccc(CCN=c2c([N+](=O)[O-])nn(-c3ccccc3)n2O)c1,0.954% (inactive),–
